This passage reports outcome and AC50 results from PubChem BioAssay (EPA / NIEHS).

Calls of active or inactive are those of the source. How the source made its calls: active means hit-call score of the fitted dose curve at least 0.9, where 1 is the maximum; inactive means score below 0.9.

Assay [1] is described as follows: ATG_ISRE_CIS: Attagene CIS-FACTORIAL HepG2 Assay for human Interferon Regulatory Factor 1 (IRF1) binding to an Interferon-Stimulated Response Element (ISRE) (AID 2282948). The following applies: HepG2 ISRE cis-reporter (Attagene), mRNA transcription readout; actives raise or lower the signal. Put shortly: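 Cell-based cis-reporter assay; HepG2; 24 h exposure; reporter mRNA by RT-PCR plus capillary electrophoresis fluorescence; activity in either direction scored relative to DMSO.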

A short description of assay [2]: ATG_M_32_CIS: Attagene CIS-FACTORIAL HepG2 Assay for M32 Transcription Factor (Internal Marker) (AID 2282949).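 Further: background control marker of the multiplexed CIS panel rather than a real target.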 The conditions noted are these: HepG2 Attagene cis-factorial M32 reporter, mRNA; actives raise or lower the signal. The method, boiled down:
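Internal background marker read-out: RT-PCR/capillary electrophoresis fluorescence of reporter transcripts from transiently transfected HepG2 cells after 24 h chemical exposure. Activity fitted bidirectionally relative to DMSO negative control.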

The nature of assay [3]: ATG_M_06_CIS: Attagene CIS-FACTORIAL HepG2 Assay for M06 Transcription Factor (Internal Marker) (AID 2282950). The following applies: HepG2 Attagene CIS-FACTORIAL M06 internal marker reporter; actives raise or lower the signal. The method, boiled down: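 Internal background marker within multiplexed cis-reporter HepG2 system. Cells transiently transfected, dosed 24 h; reporter mRNA measured by RT-PCR, HpaI digestion and capillary electrophoresis. Bidirectional fit relative to DMSO.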

In assay [4] the target is Hypoxia-inducible factor 1-alpha (Homo sapiens) (UniProt Q16665). The assay can be described thus: ATG_HIF1a_CIS: Attagene CIS-FACTORIAL HepG2 Assay for human Hypoxia Inducible Factor 1 (HIF1A) (AID 2282951). The following applies: HepG2 Attagene cis-factorial HIF1a reporter transcription; actives raise or lower the signal. The method, boiled down:
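RT-PCR/capillary electrophoresis fluorescence readout of reporter transcripts from endogenous-TF-driven cis elements in transfected HepG2 cells, 24 h exposure; activity fitted in both directions against DMSO controls.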

The target in assay [5] is Hepatocyte nuclear factor 6 (Homo sapiens) (UniProt Q9UBC0). The assay can be described thus: ATG_HNF6_CIS: Attagene CIS-FACTORIAL HepG2 Assay for human Hepatocyte Nuclear Factor 6 (HNF6) (AID 2282952). The conditions noted are these: HepG2 Attagene cis-factorial HNF6 reporter transcription; actives raise or lower the signal. The method, boiled down: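 Multiplexed mRNA reporter assay in transfected HepG2; 24 h dosing; RT-PCR plus capillary electrophoresis fluorescence; DMSO-referenced bidirectional curve fitting.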
Chain of Hepatocyte nuclear factor 6 (Homo sapiens) (Q9UBC0 whole entry, looked up): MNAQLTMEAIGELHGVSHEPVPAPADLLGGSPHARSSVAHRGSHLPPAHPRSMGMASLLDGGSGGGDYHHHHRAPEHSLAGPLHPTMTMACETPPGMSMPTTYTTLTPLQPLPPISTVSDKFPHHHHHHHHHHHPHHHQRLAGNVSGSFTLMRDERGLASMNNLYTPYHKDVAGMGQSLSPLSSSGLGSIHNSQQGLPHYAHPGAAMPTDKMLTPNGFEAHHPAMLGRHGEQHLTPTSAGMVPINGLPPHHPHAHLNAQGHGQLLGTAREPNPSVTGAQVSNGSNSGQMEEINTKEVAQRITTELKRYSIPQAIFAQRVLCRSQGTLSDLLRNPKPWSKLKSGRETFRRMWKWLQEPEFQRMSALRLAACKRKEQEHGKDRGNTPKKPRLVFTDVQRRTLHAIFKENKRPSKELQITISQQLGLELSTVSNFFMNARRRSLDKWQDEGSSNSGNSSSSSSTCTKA

Assay [6] deals with Heat shock factor protein 1 (Homo sapiens) (UniProt Q00613). The assay can be described thus: ATG_HSE_CIS: Attagene CIS-FACTORIAL HepG2 Assay for human Heat Shock Transcription Factor 1 (HSE) (AID 2282953). The conditions noted are these: HepG2 HSE cis-reporter, Attagene RNA transcription; actives raise or lower the signal. Put shortly: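 HepG2 cells transfected with cis-promoter reporter units sensing endogenous transcription factor activity; reporter mRNA quantified 24 h post-dose by RT-PCR and capillary electrophoresis of 6-FAM-labelled products. Bidirectional fitting against DMSO.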
Chain of Heat shock factor protein 1 (Homo sapiens) (Q00613 whole entry, looked up): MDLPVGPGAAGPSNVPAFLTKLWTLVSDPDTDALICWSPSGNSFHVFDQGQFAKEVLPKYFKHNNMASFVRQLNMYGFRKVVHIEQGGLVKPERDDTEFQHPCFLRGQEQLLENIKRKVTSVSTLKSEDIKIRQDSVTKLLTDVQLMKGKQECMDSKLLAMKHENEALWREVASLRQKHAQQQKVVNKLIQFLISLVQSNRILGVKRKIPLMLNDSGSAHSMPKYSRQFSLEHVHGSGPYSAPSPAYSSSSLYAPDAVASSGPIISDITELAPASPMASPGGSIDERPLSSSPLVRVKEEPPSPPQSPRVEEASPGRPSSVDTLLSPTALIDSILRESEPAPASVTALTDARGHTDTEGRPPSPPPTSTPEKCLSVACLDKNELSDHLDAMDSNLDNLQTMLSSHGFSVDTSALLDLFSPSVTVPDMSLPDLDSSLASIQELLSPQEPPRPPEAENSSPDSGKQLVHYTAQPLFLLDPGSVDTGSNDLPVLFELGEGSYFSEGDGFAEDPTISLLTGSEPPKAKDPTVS

Assay [7] in a line: ATG_MRE_CIS: Attagene CIS-FACTORIAL HepG2 Assay for human Metal Responsive Element (MRE) (AID 2282954). The conditions noted are these: HepG2 MRE cis-reporter transcription, Attagene multiplex; actives raise or lower the signal. The method, boiled down: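 Fluorescent reporter fragments separated by capillary electrophoresis give mRNA induction for the MRE unit after 24 h treatment of transfected HepG2 cells. Endogenous transcription-factor activity is read; DMSO serves as negative control and baseline.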

Assay [8] is described as follows: ATG_PBREM_CIS: Attagene CIS-FACTORIAL HepG2 Assay for human Phenobarbital-responsive Enhancer Module (PBREM) (AID 2282955). The following applies: HepG2 PBREM cis-reporter, Attagene multiplexed transcription; actives raise or lower the signal. The method, boiled down: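 Reporter mRNA read by RT-PCR, 6-FAM primer extension, HpaI digestion and capillary electrophoresis. Transfected HepG2 cells, 24 h compound exposure. Gain or loss of signal fitted bidirectionally relative to DMSO baseline.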

For assay [9], the target named is Paired box protein Pax-6 (Homo sapiens) (UniProt P26367). The assay can be described thus: ATG_Pax6_CIS: Attagene CIS-FACTORIAL HepG2 Assay for human Paired Box 6 (PAX6) (AID 2282956). The conditions noted are these: HepG2 CIS-FACTORIAL PAX6 reporter transcription, RNA readout; actives raise or lower the signal. Put shortly:
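Multiplexed cis-reporter HepG2 system; 24 h treatment; reporter mRNA read by RT-PCR/CE fluorescence; bidirectional fit vs DMSO.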

The nature of assay [10]: ATG_PXRE_CIS: Attagene CIS-FACTORIAL HepG2 Assay for human Pregnane X Receptor Element (PXRE) (AID 2282957). The following applies: HepG2 Attagene CIS-FACTORIAL PXRE reporter, mRNA; actives raise or lower the signal. The method, boiled down:
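Cells: HepG2, transiently transfected reporter units under cis promoter control. Exposure: 24 h. Detection: reporter mRNA via RT-PCR/CE fluorescence; bidirectional fitting, DMSO-referenced.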

Assay [11] is described as follows: ATG_PPRE_CIS: Attagene CIS-FACTORIAL HepG2 Assay for human Peroxisome Proliferator-activated Response Element (PPRE) (AID 2282958). The conditions noted are these: HepG2 PPRE cis-element reporter, Attagene transcription factor profiling; actives raise or lower the signal. Put shortly:
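Read-out: fluorescent reporter mRNA fragments resolved by capillary electrophoresis after RT-PCR. HepG2 cells carried transiently transfected PPRE-driven cis reporter constructs and were dosed for 24 h; gain or loss of signal fitted relative to DMSO.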

Assay [12] in a line: ATG_RORE_CIS: Attagene CIS-FACTORIAL HepG2 Assay for human RAR-related Orphan Receptor Element (RORE) (AID 2282959). The following applies: HepG2 Attagene cis-factorial RORE reporter, mRNA; actives raise or lower the signal. Put shortly: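 Readout: fluorescent reporter mRNA by RT-PCR plus capillary electrophoresis, 24 h after dosing transfected HepG2 cells. Endogenous transcription factor activity on a cis promoter element is measured. Gain or loss of signal fitted against DMSO.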

Assay [13] in a line: ATG_Sox_CIS: Attagene CIS-FACTORIAL HepG2 Assay for human SRY-box transcription factor (SOX) (AID 2282960). The conditions noted are these: HepG2 Attagene cis-factorial SOX reporter, mRNA; actives raise or lower the signal. Put shortly: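 Read-out: fluorescent RT-PCR products of SOX1-linked reporter transcripts resolved by capillary electrophoresis, fitted bidirectionally against DMSO. Transiently transfected HepG2 cells, 24 h after chemical exposure, endogenous transcription factor activity.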

Assay [14] is described as follows: ATG_SREBP_CIS: Attagene CIS-FACTORIAL HepG2 Assay for human Sterol Regulatory Element Binding (SREBP) (AID 2282962). The following applies: HepG2 Attagene cis-factorial SREBP reporter, mRNA; actives raise or lower the signal. The method, boiled down:
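mRNA induction of transfected cis-promoter reporters in HepG2 cells, 24 h post-dose. Detection: RT-PCR with 6-FAM-labelled products, HpaI digest, capillary electrophoresis. DMSO served as negative control and baseline.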

Assay [15] has as its target Signal transducer and activator of transcription 3 (Homo sapiens) (UniProt P40763). The assay can be described thus: ATG_STAT3_CIS: Attagene CIS-FACTORIAL HepG2 Assay for human Signal Transducer and Activator of Transcription 3 (STAT3) (AID 2282963). The following applies: HepG2, Attagene cis-factorial STAT3 reporter transcription; actives raise or lower the signal. The method, boiled down: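 Values derive from bidirectional fits relative to DMSO of reporter mRNA levels, measured by RT-PCR with capillary electrophoresis, in HepG2 cells carrying transiently transfected cis-regulated reporter units and exposed 24 h.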

The nature of assay [16]: ATG_TA_CIS: Attagene CIS-FACTORIAL HepG2 Assay for human TA Basal Promoter (AID 2282964). The conditions noted are these: HepG2 Attagene CIS-factorial TA basal promoter reporter; actives raise or lower the signal. Put shortly: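 HepG2 cells transiently transfected with multiple reporter units under cis promoter elements, reporting endogenous transcription factor activity; this endpoint tracks the TA basal promoter as background control. Reporter mRNA after 24 h dosing measured by RT-PCR/capillary electrophoresis; bidirectional fits versus DMSO.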

The nature of assay [17]: ATG_TCF_b_cat_CIS: Attagene CIS-FACTORIAL HepG2 Assay for human T-Cell-Factor with beta-catenin (TCF/b-cat) (AID 2282965). The following applies: HepG2 TCF/beta-catenin cis-reporter transcription, actives raise or lower the signal. The method, boiled down:
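HepG2, transient MRTU transfection, cis-element-driven reporters (endogenous TFs). 24 h compound exposure. Readout: reporter mRNA by RT-PCR + 6-FAM primer extension, HpaI digest, capillary electrophoresis. Gain/loss fit vs DMSO baseline.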

The target in assay [18] is Transcription factor Sp1 (Homo sapiens) (UniProt P08047). The assay can be described thus: ATG_Sp1_CIS: Attagene CIS-FACTORIAL HepG2 Assay for human Specificity Protein 1 (Sp1) (AID 2282961). The following applies: HepG2 Sp1 cis-reporter transcription, actives raise or lower the signal. Put shortly:
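Read-out: fluorescence of 6-FAM-labeled, HpaI-digested RT-PCR products separated by capillary electrophoresis. HepG2 cells carried transfected cis-element reporter units and were exposed to chemicals for 24 h; gain or loss of signal fitted relative to DMSO.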

Assay [19] can be described thus: ATG_GRE_CIS: Attagene CIS-FACTORIAL HepG2 Assay for human Glucocorticoid Response Elements (GRE) (AID 2282947). The conditions noted are these: HepG2 GRE cis-reporter, Attagene multiplex mRNA; actives raise or lower the signal. Put shortly:
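Endogenous transcription factor activity is read through cis-element reporter constructs transiently transfected into HepG2 cells. After 24 h treatment, labelled RT-PCR products are resolved by capillary electrophoresis; DMSO sets baseline for bidirectional curve fitting.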

Chain of Hypoxia-inducible factor 1-alpha (Homo sapiens) (Q16665 whole entry, looked up): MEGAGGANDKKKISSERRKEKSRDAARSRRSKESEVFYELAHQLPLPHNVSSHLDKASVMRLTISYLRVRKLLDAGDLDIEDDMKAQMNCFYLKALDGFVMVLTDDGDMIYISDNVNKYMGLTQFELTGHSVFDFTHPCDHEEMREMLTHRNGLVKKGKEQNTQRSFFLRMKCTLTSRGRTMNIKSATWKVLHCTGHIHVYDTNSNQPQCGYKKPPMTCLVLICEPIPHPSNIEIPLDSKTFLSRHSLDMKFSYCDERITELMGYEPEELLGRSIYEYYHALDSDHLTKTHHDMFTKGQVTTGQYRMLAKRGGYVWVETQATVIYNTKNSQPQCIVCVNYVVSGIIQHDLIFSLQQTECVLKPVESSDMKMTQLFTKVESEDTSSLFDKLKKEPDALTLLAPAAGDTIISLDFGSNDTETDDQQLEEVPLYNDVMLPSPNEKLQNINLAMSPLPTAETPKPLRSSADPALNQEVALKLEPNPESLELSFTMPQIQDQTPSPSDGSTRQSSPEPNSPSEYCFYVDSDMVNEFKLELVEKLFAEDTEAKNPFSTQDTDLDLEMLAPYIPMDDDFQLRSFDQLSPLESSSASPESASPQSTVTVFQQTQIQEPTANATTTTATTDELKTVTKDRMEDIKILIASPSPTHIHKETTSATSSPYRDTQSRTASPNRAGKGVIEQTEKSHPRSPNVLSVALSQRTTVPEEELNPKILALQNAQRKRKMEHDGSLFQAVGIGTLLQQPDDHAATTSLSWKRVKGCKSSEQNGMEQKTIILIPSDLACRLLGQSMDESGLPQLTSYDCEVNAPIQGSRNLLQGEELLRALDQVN
Chain of Transcription factor Sp1 (Homo sapiens) (P08047 whole entry, looked up): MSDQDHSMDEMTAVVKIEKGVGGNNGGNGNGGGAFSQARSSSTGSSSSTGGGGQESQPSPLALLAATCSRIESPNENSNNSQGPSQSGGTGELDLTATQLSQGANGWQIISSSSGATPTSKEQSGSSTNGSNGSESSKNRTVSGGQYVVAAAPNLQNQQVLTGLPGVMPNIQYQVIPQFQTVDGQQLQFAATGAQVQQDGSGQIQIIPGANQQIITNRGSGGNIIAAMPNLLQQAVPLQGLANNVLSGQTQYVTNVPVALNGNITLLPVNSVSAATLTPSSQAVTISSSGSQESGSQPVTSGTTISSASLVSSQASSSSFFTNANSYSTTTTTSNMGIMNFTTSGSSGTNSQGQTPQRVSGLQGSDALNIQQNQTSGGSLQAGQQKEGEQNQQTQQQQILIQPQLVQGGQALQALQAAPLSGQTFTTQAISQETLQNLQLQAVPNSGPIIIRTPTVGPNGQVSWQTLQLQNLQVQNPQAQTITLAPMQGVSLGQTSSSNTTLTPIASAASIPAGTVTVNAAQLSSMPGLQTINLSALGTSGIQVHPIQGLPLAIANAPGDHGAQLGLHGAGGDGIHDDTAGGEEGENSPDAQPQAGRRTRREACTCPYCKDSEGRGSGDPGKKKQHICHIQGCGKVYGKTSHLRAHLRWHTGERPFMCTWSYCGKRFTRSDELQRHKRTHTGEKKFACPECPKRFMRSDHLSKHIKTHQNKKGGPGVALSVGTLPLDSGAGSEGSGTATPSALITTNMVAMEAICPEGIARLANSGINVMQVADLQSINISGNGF
Chain of Signal transducer and activator of transcription 3 (Homo sapiens) (P40763 whole entry, looked up): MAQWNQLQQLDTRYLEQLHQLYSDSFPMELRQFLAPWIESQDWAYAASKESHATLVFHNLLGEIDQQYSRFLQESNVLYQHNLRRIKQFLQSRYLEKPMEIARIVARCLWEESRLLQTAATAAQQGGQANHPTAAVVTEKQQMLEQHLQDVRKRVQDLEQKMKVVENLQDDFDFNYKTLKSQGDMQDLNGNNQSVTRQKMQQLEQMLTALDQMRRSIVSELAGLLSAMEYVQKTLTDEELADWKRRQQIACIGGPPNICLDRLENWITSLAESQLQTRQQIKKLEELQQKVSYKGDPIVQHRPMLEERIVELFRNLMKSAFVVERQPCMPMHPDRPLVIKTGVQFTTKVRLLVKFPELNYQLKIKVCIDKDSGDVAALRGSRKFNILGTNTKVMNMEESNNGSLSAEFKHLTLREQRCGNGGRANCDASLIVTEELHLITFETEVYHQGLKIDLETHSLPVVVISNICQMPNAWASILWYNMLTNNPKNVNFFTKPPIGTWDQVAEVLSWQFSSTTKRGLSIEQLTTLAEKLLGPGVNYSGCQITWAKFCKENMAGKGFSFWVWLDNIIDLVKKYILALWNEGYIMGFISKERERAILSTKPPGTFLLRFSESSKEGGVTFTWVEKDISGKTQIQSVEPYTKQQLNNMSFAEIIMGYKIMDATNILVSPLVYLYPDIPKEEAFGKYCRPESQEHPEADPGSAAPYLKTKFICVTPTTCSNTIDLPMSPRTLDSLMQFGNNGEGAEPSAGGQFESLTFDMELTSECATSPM
Chain of Paired box protein Pax-6 (Homo sapiens) (P26367 whole entry, looked up): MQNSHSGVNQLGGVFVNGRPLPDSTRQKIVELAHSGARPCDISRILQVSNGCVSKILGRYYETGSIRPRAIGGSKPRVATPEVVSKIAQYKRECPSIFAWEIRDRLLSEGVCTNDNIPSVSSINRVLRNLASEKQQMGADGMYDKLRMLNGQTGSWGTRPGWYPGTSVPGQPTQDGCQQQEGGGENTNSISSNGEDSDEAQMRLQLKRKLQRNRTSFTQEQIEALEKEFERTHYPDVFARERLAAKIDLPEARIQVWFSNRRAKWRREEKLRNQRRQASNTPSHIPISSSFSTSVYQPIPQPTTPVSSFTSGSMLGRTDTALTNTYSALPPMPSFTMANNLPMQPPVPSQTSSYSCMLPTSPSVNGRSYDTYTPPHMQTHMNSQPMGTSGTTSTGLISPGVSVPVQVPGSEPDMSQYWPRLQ

As to `CC1(CO)CN(c2ccccc2)NC1=O` (stereo unspecified), the outcome in [1], in assay [2], in assay [3], in [4], in [5] and in assay [6] was inactive. The result in [7], in assay [8], in [9], in [10], in assay [11] and in assay [12] was inactive. Also, the compound was classed as inactive in assay [13], in assay [14], in assay [15], in assay [16] and in assay [17].
On to `NCCNCCN`, for which the compound was classed as inactive in [1], in [2], in assay [3], in assay [4], in assay [5] and in [6]. The compound was classed as inactive in [7], in [8], in [9], in assay [10], in [11] and in assay [12]. In addition, the compound was called inactive in [13], in assay [18], in [14], in assay [15], in assay [16] and in assay [17].
Consider `C=COCCOCCOCCOC=C`, for which the compound was classed as inactive in assay [19], in assay [3], in [4], in assay [5], in assay [6] and in assay [7]. The outcome in assay [8], in assay [9], in assay [10], in assay [11], in [12] and in [13] was inactive. Also, the call in assay [18], in assay [14], in assay [15], in assay [16] and in assay [17] was inactive.
Consider `O=C[C@H](O)[C@H](O)[C@H](O)CO`, for which the call in assay [1], in [2], in assay [3], in assay [4], in assay [5] and in assay [6] was inactive. In addition, the compound was classed as inactive in [7], in [8], in [9], in [10], in [11] and in assay [12]. Besides, the result in [13], in assay [18], in assay [14], in assay [15], in assay [16] and in [17] was inactive.
As for `S=C(S)NCCNC(=S)S`, the result in assay [19], in assay [2], in assay [3], in assay [4], in [5] and in assay [6] was inactive. Besides, the compound was classed as inactive in [7], in [9], in [10], in assay [12], in [13] and in [18]. In addition, the compound was called inactive in assay [14], in assay [15], in assay [16] and in [17].
Turning to `CC1(C)[C@H](C(=O)OCc2cccc(Oc3ccccc3)c2)[C@@H]1C=C(Cl)Cl`, the compound was called inactive in assay [19], in assay [3], in assay [4], in assay [5], in [6] and in [7]. The result in [8], in assay [9], in assay [12], in assay [13], in assay [14] and in assay [15] was inactive. The outcome in [17] was inactive. Further, in assay [10], the AC50 was 4.97 µM (active).
For `Cc1ccc(S)cc1`, the AC50 in assay [1] is 35.3 µM (active); in assay [5], 100 µM (active); in [6] it was 161 µM (active); in assay [17] it was 24.4 µM (active). Moreover, the result in [2], in [3], in assay [4], in [7], in assay [8] and in assay [9] was inactive. Further, the compound was classed as inactive in assay [10], in assay [11], in assay [12], in [13], in [18] and in assay [14].

In general, AC50 refers to the concentration giving half of the maximal activity seen.
